From article PMC7862700, “An all-to-all approach to the identification of sequence-specific readers for epigenetic DNA modifications on cytosine”

Experiments:
Assay in all cases: DAPPL (digital affinity profiling via proximity ligation, sequencing); 10 mM Tris-HCl pH 7.5, 50 mM NaCl, 1 mM DTT, 4% glycerol, room temperature, 30 min; GST-TFs on glutathione beads, 16-mer random dsDNA library, 0.1% formaldehyde crosslink after washing; high values mean tight binding
Conditions in all cases: protein: recombinant; tags: N-terminal GST; dsDNA, one strand shown
FLI1 = target: T1, FLI1 (Homo sapiens, UniProt Q01543 1-452)
T1 sequence: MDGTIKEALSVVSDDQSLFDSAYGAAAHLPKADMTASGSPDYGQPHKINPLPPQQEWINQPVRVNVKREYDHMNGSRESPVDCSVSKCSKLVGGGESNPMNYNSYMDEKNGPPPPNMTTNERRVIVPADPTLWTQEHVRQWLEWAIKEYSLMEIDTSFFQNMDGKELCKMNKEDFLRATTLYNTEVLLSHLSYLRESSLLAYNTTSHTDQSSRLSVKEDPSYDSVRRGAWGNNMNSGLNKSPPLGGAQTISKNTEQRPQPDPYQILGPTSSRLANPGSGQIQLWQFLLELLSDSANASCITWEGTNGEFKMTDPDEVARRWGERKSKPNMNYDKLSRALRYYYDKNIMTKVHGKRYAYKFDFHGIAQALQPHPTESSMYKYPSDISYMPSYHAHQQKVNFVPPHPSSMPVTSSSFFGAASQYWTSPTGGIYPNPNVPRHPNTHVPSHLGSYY
How it was run: (§1)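 Pools were built from human transcription factors expressed in yeast as GST fusions, captured on glutathione beads and DNA-barcoded, along with a tag-only sample. Incubation with 200 nmole of a 16-mer random double-stranded DNA library lasted 30 min at room temperature in Tris/NaCl/DTT/glycerol buffer, and was followed by washing, 0.1% formaldehyde crosslinking, proximity ligation, PCR amplification and Illumina NextSeq500 sequencing. Binding signal is the quotient of each hexamer's read frequency for a factor and its frequency for the tag-only sample.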

ELK1 = target: T2, ELK1 (Homo sapiens, UniProt P19419 1-428)
T2 sequence: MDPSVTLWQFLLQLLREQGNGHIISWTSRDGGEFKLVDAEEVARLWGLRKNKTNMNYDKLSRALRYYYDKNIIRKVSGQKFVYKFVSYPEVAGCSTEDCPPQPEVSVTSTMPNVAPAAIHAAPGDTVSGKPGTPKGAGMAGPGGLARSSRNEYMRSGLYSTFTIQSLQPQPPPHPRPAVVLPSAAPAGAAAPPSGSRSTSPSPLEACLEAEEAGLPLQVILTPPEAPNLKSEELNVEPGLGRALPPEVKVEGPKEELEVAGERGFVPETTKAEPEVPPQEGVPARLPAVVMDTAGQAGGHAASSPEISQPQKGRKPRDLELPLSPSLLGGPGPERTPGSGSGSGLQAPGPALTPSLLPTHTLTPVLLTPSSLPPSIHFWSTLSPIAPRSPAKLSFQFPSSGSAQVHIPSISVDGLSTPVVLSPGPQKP
How it was run: as §1

GABPA = target: T3, GABPA (Homo sapiens, UniProt Q06546 1-454)
T3 sequence: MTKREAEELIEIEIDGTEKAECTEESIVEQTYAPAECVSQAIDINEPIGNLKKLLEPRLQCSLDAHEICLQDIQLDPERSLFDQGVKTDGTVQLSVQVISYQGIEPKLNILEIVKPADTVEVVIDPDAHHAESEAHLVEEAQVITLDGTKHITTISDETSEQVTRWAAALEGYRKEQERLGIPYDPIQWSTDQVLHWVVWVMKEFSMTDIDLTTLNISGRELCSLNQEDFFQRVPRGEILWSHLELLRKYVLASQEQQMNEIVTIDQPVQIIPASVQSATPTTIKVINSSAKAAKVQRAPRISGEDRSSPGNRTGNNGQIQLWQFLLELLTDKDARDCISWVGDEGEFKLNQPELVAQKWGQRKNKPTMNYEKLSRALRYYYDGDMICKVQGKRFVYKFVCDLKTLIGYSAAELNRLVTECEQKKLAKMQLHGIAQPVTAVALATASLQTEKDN
How it was run: as §1

ERG = target: T4, ERG (Homo sapiens, UniProt P11308 1-479)
T4 sequence: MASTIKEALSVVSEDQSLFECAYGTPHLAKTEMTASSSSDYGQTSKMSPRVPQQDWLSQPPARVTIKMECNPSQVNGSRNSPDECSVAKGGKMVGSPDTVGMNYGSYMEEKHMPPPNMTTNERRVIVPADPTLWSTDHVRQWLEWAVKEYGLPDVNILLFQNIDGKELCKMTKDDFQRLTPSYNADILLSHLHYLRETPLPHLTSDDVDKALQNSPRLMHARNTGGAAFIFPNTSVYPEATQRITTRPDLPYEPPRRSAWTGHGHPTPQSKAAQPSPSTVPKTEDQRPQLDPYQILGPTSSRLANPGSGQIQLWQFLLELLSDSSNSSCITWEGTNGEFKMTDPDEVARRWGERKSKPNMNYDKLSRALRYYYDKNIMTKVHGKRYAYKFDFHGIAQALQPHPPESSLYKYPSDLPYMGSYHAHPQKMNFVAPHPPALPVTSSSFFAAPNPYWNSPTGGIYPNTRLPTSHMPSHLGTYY
How it was run: as §1

ELF1 = ELF1 (Homo sapiens, UniProt P32519 1-619)
How it was run: as §1

EHF = target: T5, EHF (Homo sapiens, UniProt Q9NZC4 1-300)
T5 sequence: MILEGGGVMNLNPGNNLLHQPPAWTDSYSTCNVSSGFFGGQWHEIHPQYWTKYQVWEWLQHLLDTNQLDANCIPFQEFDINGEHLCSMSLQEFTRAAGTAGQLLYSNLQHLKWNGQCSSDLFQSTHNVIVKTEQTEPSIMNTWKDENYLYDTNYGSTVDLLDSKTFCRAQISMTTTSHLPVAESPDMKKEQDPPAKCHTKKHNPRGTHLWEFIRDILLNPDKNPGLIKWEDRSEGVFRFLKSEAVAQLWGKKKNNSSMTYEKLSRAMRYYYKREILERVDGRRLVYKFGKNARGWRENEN
How it was run: as §1

SPI1 = SPI1 (Homo sapiens, UniProt P17947 1-270)
How it was run: as §1

SPIB = SPIB (Homo sapiens, UniProt Q01892 1-262)
How it was run: as §1

ELK3 = target: T6, ELK3 (Homo sapiens, UniProt P41970 1-407)
T6 sequence: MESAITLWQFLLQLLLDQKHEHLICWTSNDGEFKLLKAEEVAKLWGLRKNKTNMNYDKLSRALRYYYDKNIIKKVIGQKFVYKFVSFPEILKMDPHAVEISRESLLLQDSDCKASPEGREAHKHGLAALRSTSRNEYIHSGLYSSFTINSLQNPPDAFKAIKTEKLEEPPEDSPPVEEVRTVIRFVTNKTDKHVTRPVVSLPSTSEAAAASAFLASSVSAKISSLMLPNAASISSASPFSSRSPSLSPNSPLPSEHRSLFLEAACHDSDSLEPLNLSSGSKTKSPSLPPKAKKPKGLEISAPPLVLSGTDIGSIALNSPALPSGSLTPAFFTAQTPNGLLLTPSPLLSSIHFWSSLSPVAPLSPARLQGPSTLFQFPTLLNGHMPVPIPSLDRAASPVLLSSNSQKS
How it was run: as §1

SPIB, sequence (Q01892 whole entry): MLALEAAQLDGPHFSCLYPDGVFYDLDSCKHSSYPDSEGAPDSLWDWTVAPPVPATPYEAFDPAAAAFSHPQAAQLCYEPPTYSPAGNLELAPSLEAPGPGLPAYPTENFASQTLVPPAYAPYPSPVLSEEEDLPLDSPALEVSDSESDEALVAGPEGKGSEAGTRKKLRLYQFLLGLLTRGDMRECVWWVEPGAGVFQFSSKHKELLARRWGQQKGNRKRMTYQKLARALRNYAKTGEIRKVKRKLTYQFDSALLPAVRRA
ELF1, sequence (P32519 whole entry): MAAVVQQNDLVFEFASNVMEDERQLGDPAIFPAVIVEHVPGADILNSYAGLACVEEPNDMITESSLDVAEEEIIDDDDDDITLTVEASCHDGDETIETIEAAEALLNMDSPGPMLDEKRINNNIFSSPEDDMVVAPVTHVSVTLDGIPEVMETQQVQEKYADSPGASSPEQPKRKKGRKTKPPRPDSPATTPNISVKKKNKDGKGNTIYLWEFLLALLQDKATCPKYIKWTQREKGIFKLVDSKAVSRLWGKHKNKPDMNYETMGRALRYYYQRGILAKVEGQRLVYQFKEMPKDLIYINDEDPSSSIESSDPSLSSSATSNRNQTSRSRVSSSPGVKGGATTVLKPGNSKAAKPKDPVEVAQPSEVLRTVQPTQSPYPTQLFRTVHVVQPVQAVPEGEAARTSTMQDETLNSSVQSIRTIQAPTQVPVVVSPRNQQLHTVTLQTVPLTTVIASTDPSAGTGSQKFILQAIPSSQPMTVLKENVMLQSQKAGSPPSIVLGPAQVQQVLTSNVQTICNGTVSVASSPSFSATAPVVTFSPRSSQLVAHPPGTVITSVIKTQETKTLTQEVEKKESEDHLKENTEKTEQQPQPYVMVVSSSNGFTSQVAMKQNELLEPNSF

Row | Sequence | binding signal (FLI1) | binding signal (ELK1) | binding signal (GABPA) | binding signal (ERG) | binding signal (ELF1) | binding signal (EHF) | binding signal (SPI1) | binding signal (SPIB) | binding signal (ELK3)
1 | TGCAAC | 1.27 fold enrichment (6-mer frequency, TF over GST control) | 1.32 fold enrichment (6-mer frequency, TF over GST control) | 1.4 fold enrichment (6-mer frequency, TF over GST control) | 1.41 fold enrichment (6-mer frequency, TF over GST control) | 1.35 fold enrichment (6-mer frequency, TF over GST control) | 1.36 fold enrichment (6-mer frequency, TF over GST control) | 1.28 fold enrichment (6-mer frequency, TF over GST control) | 1.34 fold enrichment (6-mer frequency, TF over GST control) | 1.43 fold enrichment (6-mer frequency, TF over GST control)
2 | CATGCC | 1.18 fold enrichment (6-mer frequency, TF over GST control) | 1.17 fold enrichment (6-mer frequency, TF over GST control) | 1.09 fold enrichment (6-mer frequency, TF over GST control) | 1.1 fold enrichment (6-mer frequency, TF over GST control) | 1.16 fold enrichment (6-mer frequency, TF over GST control) | 1.16 fold enrichment (6-mer frequency, TF over GST control) | 1.09 fold enrichment (6-mer frequency, TF over GST control) | 1.11 fold enrichment (6-mer frequency, TF over GST control) | 1.06 fold enrichment (6-mer frequency, TF over GST control)
3 | TTCAGT | 1.07 fold enrichment (6-mer frequency, TF over GST control) | 1.04 fold enrichment (6-mer frequency, TF over GST control) | 1.06 fold enrichment (6-mer frequency, TF over GST control) | 1.03 fold enrichment (6-mer frequency, TF over GST control) | 1.09 fold enrichment (6-mer frequency, TF over GST control) | 1.04 fold enrichment (6-mer frequency, TF over GST control) | 1.11 fold enrichment (6-mer frequency, TF over GST control) | 1 fold enrichment (6-mer frequency, TF over GST control) | 1.02 fold enrichment (6-mer frequency, TF over GST control)
4 | TGTATA | 1.08 fold enrichment (6-mer frequency, TF over GST control) | 1.11 fold enrichment (6-mer frequency, TF over GST control) | 1.02 fold enrichment (6-mer frequency, TF over GST control) | 1.03 fold enrichment (6-mer frequency, TF over GST control) | 1.04 fold enrichment (6-mer frequency, TF over GST control) | 1.18 fold enrichment (6-mer frequency, TF over GST control) | 1.03 fold enrichment (6-mer frequency, TF over GST control) | 1.19 fold enrichment (6-mer frequency, TF over GST control) | 1.15 fold enrichment (6-mer frequency, TF over GST control)
5 | CCCCGA | 1.23 fold enrichment (6-mer frequency, TF over GST control) | 1.2 fold enrichment (6-mer frequency, TF over GST control) | 1.21 fold enrichment (6-mer frequency, TF over GST control) | 1.16 fold enrichment (6-mer frequency, TF over GST control) | 1.16 fold enrichment (6-mer frequency, TF over GST control) | 1.14 fold enrichment (6-mer frequency, TF over GST control) | 1.15 fold enrichment (6-mer frequency, TF over GST control) | 1.23 fold enrichment (6-mer frequency, TF over GST control) | –
6 | CGCGTC | 1.33 fold enrichment (6-mer frequency, TF over GST control) | 1.24 fold enrichment (6-mer frequency, TF over GST control) | 1.26 fold enrichment (6-mer frequency, TF over GST control) | 1.27 fold enrichment (6-mer frequency, TF over GST control) | 1.28 fold enrichment (6-mer frequency, TF over GST control) | 1.25 fold enrichment (6-mer frequency, TF over GST control) | 1.27 fold enrichment (6-mer frequency, TF over GST control) | 1.32 fold enrichment (6-mer frequency, TF over GST control) | 1.08 fold enrichment (6-mer frequency, TF over GST control)
7 | ATCGTC | 1.11 fold enrichment (6-mer frequency, TF over GST control) | 1.17 fold enrichment (6-mer frequency, TF over GST control) | 1.06 fold enrichment (6-mer frequency, TF over GST control) | 1.03 fold enrichment (6-mer frequency, TF over GST control) | 1.05 fold enrichment (6-mer frequency, TF over GST control) | 1.1 fold enrichment (6-mer frequency, TF over GST control) | 1.04 fold enrichment (6-mer frequency, TF over GST control) | 1.15 fold enrichment (6-mer frequency, TF over GST control) | –
8 | ACGCTG | 1.14 fold enrichment (6-mer frequency, TF over GST control) | 1.19 fold enrichment (6-mer frequency, TF over GST control) | 1.23 fold enrichment (6-mer frequency, TF over GST control) | 1.18 fold enrichment (6-mer frequency, TF over GST control) | 1.19 fold enrichment (6-mer frequency, TF over GST control) | 1.23 fold enrichment (6-mer frequency, TF over GST control) | 1.11 fold enrichment (6-mer frequency, TF over GST control) | 1.05 fold enrichment (6-mer frequency, TF over GST control) | –
